From PubChem BioAssay (NCATS) come the findings set out here.

Inconclusive results are not listed. A number with no mark means an inactive call. The source made the active and inactive calls. Calls come from the whole dose curve; as a rule, active = well fitted curve in the direction sought with a large enough effect; inconclusive = small, poorly fitted or top-dose-only effect, or another doubt; inactive = no such curve, though single readings can be large; an effect the other way counts as inactive or inconclusive.

In assay [1] the target is ATP-dependent 6-phosphofructokinase (Trypanosoma brucei brucei) (UniProt O15648). The assay is described as follows: qHTS Assay to Find Inhibitors of T. brucei phosphofructokinase: hit validation (AID 492961).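 Note: luminescence reports ADP formed as PFK phosphorylates fructose-6-phosphate with ATP; % is set by controls: 0 for no effect and ±100 for the full control effect.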 The procedure, abridged:
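ADP-Glo luminescence read-out of ADP formed by 1.25 nM PFK from 0.1 mM ATP and 0.5 mM F6P (TEA pH 8.0, 45 min, RT). Compounds titrated; activity normalized to no-enzyme and full-enzyme controls.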
In general terms: qHTS replaces the single test concentration by a dilution series.

Assay [2] in a line: qHTS profiling for inhibitors of Plasmodium falciparum proliferation (AID 504749).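 For activity, negative = inhibition: 0% = DMSO vehicle and full inhibition = artemisinin control.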 For all read-outs here: nearly all actives have a fitted effect of over 60% in size. Note: potency is the fitted concentration of half-maximal effect. Conditions: P. falciparum in erythrocytes, SYBR Green DNA, 72 h; for activity, negative = inhibition: at 28.7 µM (top of the series). In outline:
(§1)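 Three-day growth assay of blood-stage parasites in erythrocytes (0.3% parasitemia, 2.5% hematocrit) at 37 C, 5% CO2, quantified by SYBR Green DNA staining after overnight detergent lysis.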

Another assay deals with 3D7. Described as above. Conditions: P. falciparum in erythrocytes, SYBR Green DNA, 72 h; series mostly up to 28.7 µM. The procedure, abridged:
as §1

The subject of a further assay is AA1029. The description is as above. The settings on record: P. falciparum in erythrocytes, SYBR Green DNA, 72 h; series mostly up to 28.7 µM. The procedure, abridged: as §1
For a further assay, the system named is AS120. The description is as above. Conditions: P. falciparum in erythrocytes, SYBR Green DNA, 72 h; series mostly up to 28.7 µM. The procedure, abridged:
as §1

The subject of the next assay is ATS189. The description is as above. Conditions: P. falciparum in erythrocytes, SYBR Green DNA, 72 h; series mostly up to 28.7 µM. In outline: as §1
In the next assay the test system is C2A. The description is as above. The settings on record: P. falciparum in erythrocytes, SYBR Green DNA, 72 h; series mostly up to 28.7 µM. In outline: as §1
For the next assay, the system named is CP185. The description is as above. The settings on record: P. falciparum in erythrocytes, SYBR Green DNA, 72 h; series mostly up to 28.7 µM. The procedure, abridged: as §1
For a further assay, the system named is CP191. The assay is described as above. Conditions: P. falciparum in erythrocytes, SYBR Green DNA, 72 h; series mostly up to 28.7 µM. In outline: as §1
A further assay concerns CP192. The assay is described as above. Conditions: P. falciparum in erythrocytes, SYBR Green DNA, 72 h; series mostly up to 28.7 µM. The procedure, abridged: as §1
The test system of another assay is CP194. The assay is described as above. Conditions: P. falciparum in erythrocytes, SYBR Green DNA, 72 h; series mostly up to 28.7 µM. In outline: as §1
The next assay concerns CP211. Described as above. Conditions: P. falciparum in erythrocytes, SYBR Green DNA, 72 h; series mostly up to 28.7 µM. The procedure, abridged:
as §1

For the next assay, the system named is CP217. The description is as above. The settings on record: P. falciparum in erythrocytes, SYBR Green DNA, 72 h; series mostly up to 28.7 µM. The procedure, abridged: as §1
For the next assay, the system named is CP237. The assay is described as above. Conditions: P. falciparum in erythrocytes, SYBR Green DNA, 72 h; series mostly up to 28.7 µM. In outline: as §1
For a further assay, the system named is CP238. The description is as above. Conditions: P. falciparum in erythrocytes, SYBR Green DNA, 72 h; series mostly up to 28.7 µM. In outline:
as §1

Another assay has as its system CP247. The description is as above. The settings on record: P. falciparum in erythrocytes, SYBR Green DNA, 72 h; series mostly up to 28.7 µM. In outline:
as §1

In the next assay the test system is CP252. The assay is described as above. The settings on record: P. falciparum in erythrocytes, SYBR Green DNA, 72 h; series mostly up to 28.7 µM. The procedure, abridged: as §1
The subject of the next assay is CP286. The assay is described as above. The settings on record: P. falciparum in erythrocytes, SYBR Green DNA, 72 h; series mostly up to 28.7 µM. In outline:
as §1

Another assay relates to Dd2. The description is as above. Conditions: P. falciparum in erythrocytes, SYBR Green DNA, 72 h; series mostly up to 28.7 µM. The procedure, abridged: as §1
The subject of a further assay is P94_40. Described as above. The settings on record: P. falciparum in erythrocytes, SYBR Green DNA, 72 h; series mostly up to 28.7 µM. The procedure, abridged: as §1

ATP-dependent 6-phosphofructokinase (Trypanosoma brucei brucei), sequence (O15648 whole entry, looked up): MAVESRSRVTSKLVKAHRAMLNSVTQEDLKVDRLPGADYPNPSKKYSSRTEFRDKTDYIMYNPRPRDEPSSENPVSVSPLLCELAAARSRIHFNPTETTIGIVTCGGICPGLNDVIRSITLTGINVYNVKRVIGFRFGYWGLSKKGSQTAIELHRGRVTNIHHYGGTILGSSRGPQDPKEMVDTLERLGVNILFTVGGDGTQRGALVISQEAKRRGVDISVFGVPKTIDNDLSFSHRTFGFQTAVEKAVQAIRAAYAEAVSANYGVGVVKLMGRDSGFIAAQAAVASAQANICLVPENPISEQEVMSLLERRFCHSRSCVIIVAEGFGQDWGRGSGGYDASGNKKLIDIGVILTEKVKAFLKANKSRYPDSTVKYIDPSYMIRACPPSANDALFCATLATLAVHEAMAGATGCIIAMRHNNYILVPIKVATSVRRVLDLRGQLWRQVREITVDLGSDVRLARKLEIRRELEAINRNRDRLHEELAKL

As for `C=NC(C(=O)NC1C(=O)N2C1SC(C)(C)C2C(=O)O)c1ccccc1` (stereo unspecified), the Potency entry (in assay [1]; with 3D7; in the assay on AA1029; with AS120; in the assay on ATS189; in the assay on C2A) was “inactive” each time. In addition, the Potency result with CP185, in the assay on CP191, in the assay with CP192, with CP194, in the assay with CP211 and in the assay with CP217 was “inactive” throughout. Further, the Potency result in the assay with CP237, in the assay with CP238, in the assay with CP247, in the assay with CP252, in the assay with CP286 and with Dd2 was “inactive” throughout. Moreover, in the assay with P94_40, the Potency entry is “inactive”. The activity, negative = inhibition in [2] (parasite line A) was 7.65%; in assay [2] (parasite line B), -6.25%.

As for `C[C@H]1OC(OC2C(O)[C@@H](O)C(OC3C(O)[C@@H](O)C(O)O[C@@H]3CO)O[C@@H]2CO)[C@H](O)C(O)C1N[C@H]1C=C(CO)[C@@H](O)[C@H](O)C1O` (stereo partly specified), the Potency entry (in [1]; in the assay on 3D7; in the assay with AA1029; with AS120; with ATS189; in the assay with C2A) was “inactive” in each case. The Potency result in the assay on CP185, in the assay on CP191, with CP192, in the assay on CP194, in the assay on CP211 and in the assay with CP217 was “inactive” throughout. For the same molecule, the Potency result in the assay on CP237, in the assay with CP238, with CP247, in the assay on CP252, in the assay on CP286 and with Dd2 was “inactive” each time. Further, the Potency entry with P94_40 is “inactive”. Also, the activity, negative = inhibition in assay [2] (parasite line A) is -6.96%; in [2] (parasite line B), 11.4%.

For `CC1(Cn2ccnn2)[C@H](C(=O)O)N2C(=O)C[C@H]2S1(=O)=O` (stereo partly specified), the Potency result (in assay [1]; in the assay with 3D7; in the assay with AA1029; in the assay on AS120; in the assay with ATS189; in the assay with C2A) was “inactive” in each case. In addition, the Potency entry in the assay with CP185, in the assay on CP191, with CP192, with CP194, in the assay with CP211 and in the assay on CP217 was “inactive” each time. Further, the Potency result with CP237, in the assay with CP238, in the assay on CP247, with CP252, in the assay with CP286 and in the assay on Dd2 was “inactive” each time. The Potency entry in the assay on P94_40 was “inactive”. The results for the activity, negative = inhibition in assay [2] (parasite line A) and in assay [2] (parasite line B) were 4.59% and 0.438%, respectively.

Turning to `CC1(C)C2CC[C@]1(C)[C@@H](O)C2`, the Potency entry (in [1]; in the assay on 3D7; in the assay with AA1029; with AS120; in the assay on ATS189; with C2A) was “inactive” throughout. The Potency result in the assay with CP185, in the assay on CP191, in the assay on CP192, in the assay on CP194, in the assay on CP211 and in the assay with CP217 was “inactive” in each case. For the same molecule, the Potency entry in the assay on CP237, in the assay with CP238, in the assay on CP247, in the assay on CP252, with CP286 and with Dd2 was “inactive” in each case. The Potency entry with P94_40 is “inactive”. For the same molecule, the results for the activity, negative = inhibition in assay [2] (parasite line A) and in assay [2] (parasite line B) were 6.51% and 12%, respectively.

For `NC(C(=O)O)c1ccc(O)cc1` (stereo unspecified), the Potency entry (in [1]; in the assay with 3D7; in the assay with AA1029; in the assay on AS120; with ATS189; in the assay on C2A) was “inactive” in each case. In addition, the Potency entry in the assay with CP185, with CP191, in the assay on CP192, with CP194, in the assay with CP211 and with CP217 was “inactive” each time. The Potency result in the assay with CP237, in the assay on CP238, in the assay with CP247, in the assay on CP252, with CP286 and in the assay with Dd2 was “inactive” each time. Besides, in the assay with P94_40, the Potency result was “inactive”. Also, the activity, negative = inhibition in assay [2] (parasite line A) is 3.02%; in assay [2] (parasite line B) it was 9.1%.

Regarding `CC[C@@]1(O)C[C@H](O[C@H]2C[C@@H](N(C)C)[C@@H](O[C@H]3C[C@@H](O)[C@@H](O[C@H]4CCC(=O)[C@@H](C)O4)[C@@H](C)O3)[C@@H](C)O2)c2c(cc3c(c2O)C(=O)c2c(O)cccc2C3=O)[C@H]1C(=O)OC`, the Potency entry in assay [1] is “inactive”. Moreover, the Potency is 141 nM (active) in assay [2] (parasite line A); 199 nM (active) in assay [2] (parasite line B); 126 nM (active) with 3D7; 199 nM (active) with AA1029; 100 nM (active) in the assay with AS120; 355 nM (active) with ATS189. The Potency with C2A is 178 nM (active); in the assay with CP185, 251 nM (active); with CP191, 199 nM (active); in the assay with CP192, 1070 nM (active); in the assay on CP194 it was 953 nM (active); in the assay on CP211 it was 849 nM (active). Moreover, the Potency in the assay on CP217 is 251 nM (active); in the assay on CP237, 35.5 nM (active); with CP238, 178 nM (active); in the assay on CP247 it was 251 nM (active); in the assay with CP252, 224 nM (active); in the assay on CP286, 39.8 nM (active). The Potency in the assay on Dd2 was 89.1 nM (active); with P94_40, 158 nM (active).
